For the first assay, the target named is TRIM48. In words: pooled miR-30 sensor sort-seq; sequence = guide strand. The settings on record: shRNA.
In turn, TTTCTCTGCTGTATTGTCTTTA came in with a sensor-assay potency score (higher = more potent) of -0.0647.
The sequence TTCTTTAACAGCTTCTCCCAGT yielded a sensor-assay potency score (higher = more potent) of -0.186.
TTCTCTGCTGTATTGTCTTTAT yielded a sensor-assay potency score (higher = more potent) of -1.43.
TTAACAGCTTCTCCCAGTGTTC: the sensor-assay potency score (higher = more potent) is -1.29.
Sequence TGTCGTTCTTAACACACCCAAG gave a sensor-assay potency score (higher = more potent) of -1.51.
Sequence AACATCTTCTTTGTCTCCCTGT gave a sensor-assay potency score (higher = more potent) of 0.214.
For the sequence AAACCGAACCTATTTGTCCTGT, the sensor-assay potency score (higher = more potent) stood at 0.0588.
In turn, TTCTCTGATTTTCACAAGCTTT displayed a sensor-assay potency score (higher = more potent) of -1.29.
With TGCTGTATTGTCTTTATGCATT, the sensor-assay potency score (higher = more potent) was -1.57.
For ATGTCGTTCTTAACACACCCAA, the sensor-assay potency score (higher = more potent) was -1.03.
On to TTTCTTTAACAGCTTCTCCCAG, for which the sensor-assay potency score (higher = more potent) is -0.688.
TTCTCAAATCTCCACATCGGAA: the sensor-assay potency score (higher = more potent) was -1.49.

The target of a further assay is TRIM50. The assay is described as above. Conditions: shRNA.
Regarding TTGTGGTGGTCCTCATTGCCGA, the sensor-assay potency score (higher = more potent) was -1.14.
For TCATAGTGCAGGTAGAGCCCGA, the sensor-assay potency score (higher = more potent) was -0.353.
TTCAGCTTGCCCTTACGGCTGG gave a sensor-assay potency score (higher = more potent) of -0.338.
As for TTCCGGATGAACTTGTGGTGGT, the sensor-assay potency score (higher = more potent) is -0.035.
For TGCTGTAGTCGAAGCGCTCAGG, the sensor-assay potency score (higher = more potent) was -1.06.
Consider TTCGCCCTGCTCATAGTGCAGG, for which the sensor-assay potency score (higher = more potent) was -1.35.
As to TAGTCGAAGCGCTCAGGCTGGC, the sensor-assay potency score (higher = more potent) was -0.915.
Take TCCAACTTGAGAGGCTCCGGGG: the sensor-assay potency score (higher = more potent) is -1.47.
As for TGGAACTTCCGGATGAACTTGT, the sensor-assay potency score (higher = more potent) was -0.0502.
Regarding AAAACTTTCCGGAAGAGCCTTT, the sensor-assay potency score (higher = more potent) is -0.209.
On the same count and under the same terms, the result for TTGGGCAGGGAGCTGCTGCCGT reads -1.11.
On the same count and under the same terms, under TGAACTTGTGGTGGTCCTCATT stands -1.36.

For the next assay, the target named is TRIM54. The description is as above. The settings on record: shRNA.
In turn, TTTGGAGAACATCTCCAGGCAG yielded a sensor-assay potency score (higher = more potent) of -0.659.
The sequence TTGCCTGCCACCAGCATCGCGA gave a sensor-assay potency score (higher = more potent) of -1.1.
Sequence TAGTCTGGCACACCTCCTCCAT registered a sensor-assay potency score (higher = more potent) of -1.55.
Still for that read-out and setting: the result for TGGTTTGGAGAACATCTCCAGG reads -1.46; that for AACAACTGCTTCTGCCTCCGGC, -0.512; that for TTGTCCTCGATAGTCTGGCACA, -1.37.
With TTATTGATCAGCTCCTTGGCCT, the sensor-assay potency score (higher = more potent) is -0.188.
On the same count and under the same terms, under TTGGAGAACATCTCCAGGCAGA stands -0.654.
For TAACAACTGCTTCTGCCTCCGG, the sensor-assay potency score (higher = more potent) is -0.255.
In the case of TTTAACAACTGCTTCTGCCTCC, the sensor-assay potency score (higher = more potent) was 0.72.
Regarding TCCATCTGTGTGATCACTGCTT, the sensor-assay potency score (higher = more potent) is -0.164.
TCGCTGAGCTCACTCTTCTGGC: the sensor-assay potency score (higher = more potent) was -0.97.

For the origin of these results see the OligoGym collection.
Note: reference of the scale not given here.
